Assay outcomes from PubChem BioAssay.
HT1080 IDH1KD tx: toxicity to HT-1080 IDH1 knockdown cells (counter line); 360,000 tested, 2% active; AID 686971; Potency, µM (highest dose often 46.1 µM), hits mostly cytotoxic; HT-1080 IDH1 knockdown viability, ATP luminescence, 48 h
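In this qHTS, HT-1080 cells depleted of IDH1 are exposed for 48 h at 37 °C to compound titrations. Toxicity is scored from CellTiter-Glo luminescence, with DMSO as full viability and medium alone as none.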
DT40 TDP1 no CPT: qHTS for Inhibitors of human tyrosyl-DNA phosphodiesterase 1 (TDP1): qHTS in cells in absence of CPT. Potency, µM (titrated, usually from 46.2 µM), most hits filed as inhibitors. 420,000 tested, 15% active. DT40 Tdp1-/- hTDP1 cells, no CPT, ATP luminescence, 48 h; note: nearly all actives have a fitted effect of over 55% in size
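Readout: luminescence from CellTiter-Glo after 30 min in the dark at RT. Cells: DT40 Tdp1-/- with stable hTDP1, 400/well. Exposure: compounds alone, ≥48 hr, 37 °C.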
HT1080NT lethal: kills 2HG-producing HT-1080-NT fibrosarcoma cells | HT-1080-NT fibrosarcoma viability, CellTiter-Glo ATP luminescence, 48 h | Potency, µM (series often up to 46.1 µM), most hits filed as cytotoxic | 360,000 tested, 1.6% active;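 note: NT is the 2HG producing partner of a matched IDH1 knockdown line; nearly all actives have a fitted effect of over 55% in size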
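A 48-hour cytotoxicity screen used HT-1080-NT cells plated 2 hours before compound delivery. ATP-based CellTiter-Glo luminescence measured viability, normalized to DMSO and no-cell controls.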
DT40 TDP1 CPT: DT40-hTDP1 cell growth loss with CPT | chicken DT40 Tdp1-/-;hTDP1 cells + 20 nM CPT, ATP luminescence, 48 h | Potency, µM (doses to about 46.2 µM), actives largely listed as inhibitors | AID 686979 | 420,000 tested, 12% active; note: nearly all actives have a fitted effect of over 55% in size
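Chicken DT40 Tdp1-/- cells stably complemented with human TDP1 were seeded at 400 cells/well in medium containing 20 nM camptothecin, exposed to pin-transferred compounds, and grown at 37 °C for at least 48 hr. Viability was read as ATP luminescence.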
HepG2 tox: kills HepG2 cells in TGF-b inhibitor counter-screen | HepG2 CAGA-GFP viability, ATP luminescence, 18 h | Potency, µM (titrated, usually from 46.1 µM), hits mostly cytotoxic | 410,000 tested, 0.76% active
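HepG2 CAGA-GFP cells (1000/well, DMEM with 1% FBS) received compound, then TGF-beta at 500 pg/mL final, and were incubated 18 hours at 37 degrees C. Viability was read by CellTiter-Glo luminescence. Media-only wells were set as complete cell-killing and DMSO as no toxicity.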
TGFb inhibitor: inhibitors of TGF-b signaling. Potency, µM (doses to about 46.1 µM), hits mostly inhibitors. HepG2 CAGA-GFP TGF-b/SMAD3 reporter, GFP fluorescence, 18 h; TGF-beta stimulated, 500 pg/mL final. 410,000 tested, 1.2% active. AID 588855; note: nearly all actives have a fitted effect of over 65% in size
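Cell-based qHTS in HEPG2 carrying a CAGA-GFP Smad reporter; compounds added before 500 pg/mL final TGF-beta, 18 h incubation at 37 degrees C, GFP fluorescence quantified per cell by imaging cytometry.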
Numbers stand for hits; - = inactive; ? = inconclusive; . = not tested or not shown; ! = not active in a repeat; [ ] = another dose, or the depositor's remark. Most compounds without a hit are left out; they make up all but 17% or so of the library. Calls come from the whole dose curve; as a rule, active = well fitted curve in the direction sought with a large enough effect; inconclusive = small, poorly fitted or top-dose-only effect, or another doubt; inactive = no such curve, though single readings can be large; an effect the other way counts as inactive or inconclusive.

SMILES	HT1080 IDH1KD tx	DT40 TDP1 no CPT	HT1080NT lethal	DT40 TDP1 CPT	HepG2 tox	TGFb inhibitor
COc1ccccc1CNc1cc(-c2ccccc2C(F)(F)F)ncn1	.	1.5µM	.	1.3µM	.	.
O=CNc1ccc(/C=C/c2ccnc3ccccc23)cc1	.	14µM	.	13µM	-	-
Cc1ccc(NS(=O)(=O)c2c(C)nc3sccn3c2=O)cc1C	-	?	-	?	-	-
COC(=O)CSc1nc2sc3c(c2c(=O)n1-c1ccc(C)cc1)CC(C(C)C)OC3 (stereo not drawn)	.	.	.	.	-	-
CN(Cc1ccccc1)C1=CC(=[N+]2CCCCC2)CC(C)(C)C1	?	0.01µM	?	0.15µM	-	11µM
Cc1c(C(=O)Nc2cccc(Cl)c2)sc2nc3n(c(=O)c12)N=C(c1cccc(Br)c1)CS3	.	-	.	-	-	-
Cc1ccccc1Nc1c(-c2cccnc2)nc2ccc(Cl)cn12	.	?	.	12µM	-	-
COc1cc(NC(=O)C2CCCN(S(=O)(=O)c3cccc4nsnc34)C2)cc(OC)c1 (stereo not drawn)	-	20.6µM	-	?	-	-
COC(=O)C1CC(=O)c2sccc2C1 (stereo not drawn)	-	-	-	-	-	-
NC(=O)C1CCN(C(=O)CNC(=O)c2ccc(F)cc2)CC1	-	-	-	-	-	-
Cc1nn(CC(=O)N(C)C2(C#N)CCCCC2)c(C)c1[N+](=O)[O-]	-	-	-	-	-	-
COCC1CCCN(C(=O)c2ccc3nc(Cc4cccc(Cl)c4)oc3c2)C1 (stereo not drawn)	-	15µM	-	26µM	-	-
CCCOc1cc(N)ccc1C(=O)OCCN(CC)CC	-	?	-	0.13µM!	-	-
Cc1ccc(CSC2=NCCN2S(=O)(=O)c2ccc(C)cc2)cc1	-	?	-	23µM	-	-
Cc1nc(CSc2nc3[nH]ncc3c(=O)n2-c2ccccc2)cs1	-	-	-	-	-	-
CCOC(=O)c1ccc(NC(C)=O)c([N+](=O)[O-])c1	-	-	-	26µM	-	-
Cc1ccc(C)c(CN2CCCN(Cc3cc(C)ccc3C)S2(=O)=O)c1	-	9.2µM	-	?	-	?
CC1CN(C(=O)N2CCC(C(=O)NCCCc3ccccc3)CC2)c2cc(Cl)ccc2O1 (stereo not drawn)	.	13µM	.	18.4µM	-	14.1µM
OC(c1ccc2c(c1)CN(Cc1cccn1-c1cccnc1)CCO2)C1CCCCC1 (stereo not drawn)	.	-	.	?	.	.
CC(C)[C@H](NC(N)=O)C(=O)Nc1cccc([N+](=O)[O-])c1	-	-	-	-	-	0.63µM
Cc1ccc(C)c(N2CCN(C(=O)c3ccc4nsnc4c3)CC2)c1	9.2µM	13µM	8.2µM	12µM	-	-
COc1cccc(NC(=O)C2CCCC2)c1	-	-	-	-	-	-
CC1(C2(O)CCCCC2)NCCc2ccccc21 (stereo not drawn)	-	?	-	-	-	-
Cc1ccc(CNCc2ccccc2Cl)s1	.	.	.	.	-	-
COC(=O)C(OC(=O)c1ccccc1)C(C)Br (stereo not drawn)	-	-	-	-	-	-
SMILES	HT1080 IDH1KD tx	DT40 TDP1 no CPT	HT1080NT lethal	DT40 TDP1 CPT	HepG2 tox	TGFb inhibitor
O=C(Nc1c(F)cccc1F)c1cnc(N2CCN(c3ccccn3)CC2)c2ccccc12	-	23µM	-	23µM	-	-
CCOc1ccc(/C=N/NC(=S)NC2CC3CC2C2C=CCC32)cc1 (stereo not drawn)	-	16µM	-	16µM	-	?
CCN(CC)c1ccc(/C=N/Nc2ccc(C)cc2)c(O)c1	-	11.6µM	-	11.6µM	-	-
O=c1[nH][nH]c2c1[C@H](c1ccc(Cl)cc1)O[C@H](C1CC1)C2	-	-	-	?	.	.
COC(=O)C1=C(C(=O)OC)C(C(=O)OC)C(C(=O)OC)C(C(=O)OC)(C(=O)OC)C(C(=O)OC)=C1C(=O)OC (stereo not drawn)	?	2.59µM	-	2.59µM	-	-
O=C(CCCCn1c(=O)c2ccccc2n(Cc2ccccc2F)c1=O)NC1CCN(Cc2ccccc2)CC1	-	16µM	-	?	-	-
CC[n+]1ccccc1/C=C1\Sc2ccc(C)cc2N1C	9.2µM	0.326µM	23.1µM	0.461µM	-	?
CCc1nn(-c2ccccc2)c2nc(-c3ccc(O)cc3)c3cc(OC)c(OC)cc3c12	.	-	.	-	-	-
O=C(c1cc(COc2ccc(F)cc2Cl)on1)N1CCCCC1c1cccnc1 (stereo not drawn)	-	13µM	-	16.4µM	-	?
Cc1c(C(=O)N2CCN(C3CCS(=O)(=O)C3)CC2)oc2ccc(Cl)cc12 (stereo not drawn)	-	-	-	-	-	-
Cc1ccccc1C(=O)NC(C(=O)Nc1nc2c(s1)CCCC2)C(C)C (stereo not drawn)	-	26µM	-	26µM	-	-
COc1ccc(Br)cc1/C=C/C(=O)Nc1c(C)cccc1C	?	23µM	-[9.24 µM]	?	-	?
Cc1ccc(N=C2C(=O)Nc3c(C)cccc32)cc1	-	-	-	-	-	-
Cn1c(SCc2ccccc2C#N)nnc1-c1ccncc1	-	-	-	-	-	-
Cc1cc(C(C)(C)C)oc1C(=O)OCC(=O)NC1CCCCC1	-	?	-	?	-	-
O=C(NCCc1cccs1)C(c1ccccc1)c1ccccc1	-	?	-	?	-	-
COc1cc(/C=C(\C#N)c2nc(-c3cc4ccccc4oc3=O)cs2)ccc1O	-	18µM	-	18µM	-	-
O=C(N/N=C/c1ccncc1)c1ccc(OCc2ccccc2)cc1	-	-	-	-	-	-
CCOc1ccc(OCC)c(-c2c(=O)n(OCc3ccccc3Br)c3ccccc3[n+]2[O-])c1	-	8.9µM	-	10µM	-	-
CCN1C[C@@H]2[C@@H]3C(=O)N(C)C(=O)[C@@H]3[C@](CC)(C1=O)N2C(=O)c1ccc(C(C)(C)C)cc1	-	-	-	-	-	-
